target: CaNbp2; test: SPOT peptide array binding signal intensity (averaged, normalized) (arbitrary units (background-subtracted, floor 0; scale differs between SH3 domains)); higher = stronger binding of the SH3 domain to the peptide
Outline: (§1)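 GST-SH3 fusions from four yeast species, purified on glutathione Sepharose, were incubated at 10 μg/ml overnight at 4°C on membranes of synthetic 15-mer peptides in which cysteines were replaced with serines. Binding signal is the normalized, background-subtracted spot intensity averaged over replicates, in domain-specific arbitrary units.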

Binder | SPOT peptide array binding signal intensity
NAGIRPKFILALNDE | 122
RLSFFFPLDPAYIRN | 474

target: CaRvs167; test: as above
Outline: as §1

Binder | SPOT peptide array binding signal intensity
NAGIRPKFILALNDE | 1.17
RLSFFFPLDPAYIRN | 57.8

target: CaRvs167-3; test: as above
Outline: as §1

Binder | SPOT peptide array binding signal intensity
NAGIRPKFILALNDE | 17
RLSFFFPLDPAYIRN | 238

target: CaSho1; test: as above
Outline: as §1

Binder | SPOT peptide array binding signal intensity
NAGIRPKFILALNDE | 222
RLSFFFPLDPAYIRN | 1050

target: CaSla1-D1-D2; test: as above
Outline: as §1

Binder | SPOT peptide array binding signal intensity
NAGIRPKFILALNDE | ≤ 0
RLSFFFPLDPAYIRN | ≤ 0

target: CaSla1-D3; test: as above
Outline: as §1

Binder | SPOT peptide array binding signal intensity
NAGIRPKFILALNDE | 10.8
RLSFFFPLDPAYIRN | 35.8

target: ScAbp1; test: as above
Outline: as §1

Binder | SPOT peptide array binding signal intensity
NAGIRPKFILALNDE | ≤ 0
RLSFFFPLDPAYIRN | 2

target: ScBbc1; test: as above
Outline: as §1

Binder | SPOT peptide array binding signal intensity
NAGIRPKFILALNDE | ≤ 0
RLSFFFPLDPAYIRN | ≤ 0

target: ScBem1-D1; test: as above
Outline: as §1

Binder | SPOT peptide array binding signal intensity
NAGIRPKFILALNDE | 1
RLSFFFPLDPAYIRN | 17

target: ScBzz1-D1; test: as above
Outline: as §1

Binder | SPOT peptide array binding signal intensity
NAGIRPKFILALNDE | 43
RLSFFFPLDPAYIRN | 42

target: ScBzz1-D2; test: as above
Outline: as §1

Binder | SPOT peptide array binding signal intensity
NAGIRPKFILALNDE | 19
RLSFFFPLDPAYIRN | 79

target: ScCyk3; test: as above
Outline: as §1

Binder | SPOT peptide array binding signal intensity
NAGIRPKFILALNDE | 54.5
RLSFFFPLDPAYIRN | 282

target: ScFus1; test: as above
Outline: as §1

Binder | SPOT peptide array binding signal intensity
NAGIRPKFILALNDE | 159
RLSFFFPLDPAYIRN | 627

target: ScHof1; test: as above
Outline: as §1

Binder | SPOT peptide array binding signal intensity
NAGIRPKFILALNDE | ≤ 0
RLSFFFPLDPAYIRN | 2

target: ScHse1; test: as above
Outline: as §1

Binder | SPOT peptide array binding signal intensity
NAGIRPKFILALNDE | 628
RLSFFFPLDPAYIRN | 1380

target: ScLsb1; test: as above
Outline: as §1

Binder | SPOT peptide array binding signal intensity
NAGIRPKFILALNDE | 1.5
RLSFFFPLDPAYIRN | 0.5

target: ScLsb2; test: as above
Outline: as §1

Binder | SPOT peptide array binding signal intensity
NAGIRPKFILALNDE | ≤ 0
RLSFFFPLDPAYIRN | ≤ 0

target: ScLsb3; test: as above
Outline: as §1

Binder | SPOT peptide array binding signal intensity
NAGIRPKFILALNDE | ≤ 0
RLSFFFPLDPAYIRN | 48

target: ScLsb4; test: as above
Outline: as §1

Binder | SPOT peptide array binding signal intensity
NAGIRPKFILALNDE | ≤ 0
RLSFFFPLDPAYIRN | 9

target: ScMyo3; test: as above
Outline: as §1

Binder | SPOT peptide array binding signal intensity
NAGIRPKFILALNDE | 2.5
RLSFFFPLDPAYIRN | 9.5

target: ScMyo5; test: as above
Outline: as §1

Binder | SPOT peptide array binding signal intensity
NAGIRPKFILALNDE | ≤ 0
RLSFFFPLDPAYIRN | 5

target: ScNbp2; test: as above
Outline: as §1

Binder | SPOT peptide array binding signal intensity
NAGIRPKFILALNDE | 23.5
RLSFFFPLDPAYIRN | 84.5

target: ScPex13; test: as above
Outline: as §1

Binder | SPOT peptide array binding signal intensity
NAGIRPKFILALNDE | ≤ 0
RLSFFFPLDPAYIRN | 6.25

target: ScRvs167; test: as above
Outline: as §1

Binder | SPOT peptide array binding signal intensity
NAGIRPKFILALNDE | ≤ 0
RLSFFFPLDPAYIRN | 7.67

target: ScSho1; test: as above
Outline: as §1

Binder | SPOT peptide array binding signal intensity
NAGIRPKFILALNDE | 158
RLSFFFPLDPAYIRN | 738

target: ScSla1-D1-D2; test: as above
Outline: as §1

Binder | SPOT peptide array binding signal intensity
NAGIRPKFILALNDE | ≤ 0
RLSFFFPLDPAYIRN | 13

target: ScSla1-D3; test: as above
Outline: as §1

Binder | SPOT peptide array binding signal intensity
NAGIRPKFILALNDE | 6.5
RLSFFFPLDPAYIRN | 37.5

target: SpAbp1-D1; test: as above
Outline: as §1

Binder | SPOT peptide array binding signal intensity
NAGIRPKFILALNDE | ≤ 0
RLSFFFPLDPAYIRN | 1

target: SpBbc1; test: as above
Outline: as §1

Binder | SPOT peptide array binding signal intensity
NAGIRPKFILALNDE | 4
RLSFFFPLDPAYIRN | 0.5

target: SpBzz1-D1; test: as above
Outline: as §1

Binder | SPOT peptide array binding signal intensity
NAGIRPKFILALNDE | 201
RLSFFFPLDPAYIRN | 121

target: SpBzz1-D2; test: as above
Outline: as §1

Binder | SPOT peptide array binding signal intensity
NAGIRPKFILALNDE | ≤ 0
RLSFFFPLDPAYIRN | 2

target: SpCyk3; test: as above
Outline: as §1

Binder | SPOT peptide array binding signal intensity
NAGIRPKFILALNDE | 2
RLSFFFPLDPAYIRN | 24

target: SpHof1; test: as above
Outline: as §1

Binder | SPOT peptide array binding signal intensity
NAGIRPKFILALNDE | 28.8
RLSFFFPLDPAYIRN | 130

target: SpHof1-2; test: as above
Outline: as §1

Binder | SPOT peptide array binding signal intensity
NAGIRPKFILALNDE | 19
RLSFFFPLDPAYIRN | 45

target: SpHof1-3; test: as above
Outline: as §1

Binder | SPOT peptide array binding signal intensity
NAGIRPKFILALNDE | 214
RLSFFFPLDPAYIRN | 389

target: SpHse1; test: as above
Outline: as §1

Binder | SPOT peptide array binding signal intensity
NAGIRPKFILALNDE | 481
RLSFFFPLDPAYIRN | 1620

target: SpLsb1; test: as above
Outline: as §1

Binder | SPOT peptide array binding signal intensity
NAGIRPKFILALNDE | ≤ 0
RLSFFFPLDPAYIRN | ≤ 0

target: SpLsb4; test: as above
Outline: as §1

Binder | SPOT peptide array binding signal intensity
NAGIRPKFILALNDE | ≤ 0
RLSFFFPLDPAYIRN | 15

target: SpMyo1; test: as above
Outline: as §1

Binder | SPOT peptide array binding signal intensity
NAGIRPKFILALNDE | ≤ 0
RLSFFFPLDPAYIRN | 17.8

target: SpNbp2; test: as above
Outline: as §1

Binder | SPOT peptide array binding signal intensity
NAGIRPKFILALNDE | 16.5
RLSFFFPLDPAYIRN | 69.5

target: SpPex13; test: as above
Outline: as §1

Binder | SPOT peptide array binding signal intensity
NAGIRPKFILALNDE | 4
RLSFFFPLDPAYIRN | 23.5

target: SpRvs167; test: as above
Outline: as §1

Binder | SPOT peptide array binding signal intensity
NAGIRPKFILALNDE | 3.5
RLSFFFPLDPAYIRN | 11.2

target: SpSla1-D1-D2; test: as above
Outline: as §1

Binder | SPOT peptide array binding signal intensity
NAGIRPKFILALNDE | 4
RLSFFFPLDPAYIRN | 6

target: SpSla1-D3; test: as above
Outline: as §1

Binder | SPOT peptide array binding signal intensity
NAGIRPKFILALNDE | ≤ 0
RLSFFFPLDPAYIRN | 32

target: AgAbp1; test: as above
Outline: as §1

Binder | SPOT peptide array binding signal intensity
RLSFFFPLDPAYIRN | ≤ 0

target: AgBbc1; test: as above
Outline: as §1

Binder | SPOT peptide array binding signal intensity
RLSFFFPLDPAYIRN | 2.25

target: AgBem1-D1; test: as above
Outline: as §1

Binder | SPOT peptide array binding signal intensity
RLSFFFPLDPAYIRN | 121

target: AgBzz1-D1; test: as above
Outline: as §1

Binder | SPOT peptide array binding signal intensity
RLSFFFPLDPAYIRN | 27

target: AgBzz1-D2; test: as above
Outline: as §1

Binder | SPOT peptide array binding signal intensity
RLSFFFPLDPAYIRN | 72.5

target: AgCyk3; test: as above
Outline: as §1

Binder | SPOT peptide array binding signal intensity
RLSFFFPLDPAYIRN | 7

target: AgFus1; test: as above
Outline: as §1

Binder | SPOT peptide array binding signal intensity
RLSFFFPLDPAYIRN | 854

target: AgHof1; test: as above
Outline: as §1

Binder | SPOT peptide array binding signal intensity
RLSFFFPLDPAYIRN | 34

target: AgHse1; test: as above
Outline: as §1

Binder | SPOT peptide array binding signal intensity
RLSFFFPLDPAYIRN | 1180

target: AgLsb1; test: as above
Outline: as §1

Binder | SPOT peptide array binding signal intensity
RLSFFFPLDPAYIRN | 1.5

target: AgLsb4; test: as above
Outline: as §1

Binder | SPOT peptide array binding signal intensity
RLSFFFPLDPAYIRN | 152

target: AgMyo5; test: as above
Outline: as §1

Binder | SPOT peptide array binding signal intensity
RLSFFFPLDPAYIRN | 1.5

target: AgNbp2; test: as above
Outline: as §1

Binder | SPOT peptide array binding signal intensity
RLSFFFPLDPAYIRN | 34

target: AgRvs167; test: as above
Outline: as §1

Binder | SPOT peptide array binding signal intensity
RLSFFFPLDPAYIRN | 4

target: AgSho1; test: as above
Outline: as §1

Binder | SPOT peptide array binding signal intensity
RLSFFFPLDPAYIRN | 50

target: AgSla1-D1-D2; test: as above
Outline: as §1

Binder | SPOT peptide array binding signal intensity
RLSFFFPLDPAYIRN | 37

target: AgSla1-D3; test: as above
Outline: as §1

Binder | SPOT peptide array binding signal intensity
RLSFFFPLDPAYIRN | 8.5

target: CaAbp1-D1; test: as above
Outline: as §1

Binder | SPOT peptide array binding signal intensity
RLSFFFPLDPAYIRN | 2

target: CaAbp1-D2; test: as above
Outline: as §1

Binder | SPOT peptide array binding signal intensity
RLSFFFPLDPAYIRN | ≤ 0

target: CaBbc1; test: as above
Outline: as §1

Binder | SPOT peptide array binding signal intensity
RLSFFFPLDPAYIRN | ≤ 0

target: CaBem1-D1; test: as above
Outline: as §1

Binder | SPOT peptide array binding signal intensity
RLSFFFPLDPAYIRN | 24

target: CaBzz1-D1; test: as above
Outline: as §1

Binder | SPOT peptide array binding signal intensity
RLSFFFPLDPAYIRN | 32.5

target: CaBzz1-D2; test: as above
Outline: as §1

Binder | SPOT peptide array binding signal intensity
RLSFFFPLDPAYIRN | 43

target: CaCyk3; test: as above
Outline: as §1

Binder | SPOT peptide array binding signal intensity
RLSFFFPLDPAYIRN | 3

target: CaFus1; test: as above
Outline: as §1

Binder | SPOT peptide array binding signal intensity
RLSFFFPLDPAYIRN | 2490

target: CaHof1; test: as above
Outline: as §1

Binder | SPOT peptide array binding signal intensity
RLSFFFPLDPAYIRN | 0.5

target: CaHse1; test: as above
Outline: as §1

Binder | SPOT peptide array binding signal intensity
RLSFFFPLDPAYIRN | 134

target: CaLsb1; test: as above
Outline: as §1

Binder | SPOT peptide array binding signal intensity
RLSFFFPLDPAYIRN | 1.5

target: CaLsb4; test: as above
Outline: as §1

Binder | SPOT peptide array binding signal intensity
RLSFFFPLDPAYIRN | 45.5

target: CaMyo5; test: as above
Outline: as §1

Binder | SPOT peptide array binding signal intensity
RLSFFFPLDPAYIRN | 187
